A selection: hits, their analogues and other compounds. The true share with any hit is near 2.8%.
SENP6 inh = blocks the human protease SENP6 | Q9GZR1 | Recombinant SENP6 catalytic domain, aminoluciferin luminescence | inhibition, % at 10 µM | 1.8% of 330,000 active | AID 2599;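 active = inhibition above about 50% at the single tested dose, limit read from the data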;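 also: plate controls were DMSO wells with enzyme for no effect and DMSO wells lacking enzyme for full effect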
SENP7 inh = SENP7 protease inhibition. Q9BQF6. inhibition, % at 5 µM. 1.5% of 330,000 active. recombinant SENP7, Z-RLRGG-aminoluciferin luminescence, 40 min;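 active = inhibition above about 50% at the single test dose, limit read from the data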;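 also: plate controls were DMSO with enzyme for no effect and no enzyme buffer wells for full effect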
Target sequence (Q9BQF6 706-1050 limits assumed): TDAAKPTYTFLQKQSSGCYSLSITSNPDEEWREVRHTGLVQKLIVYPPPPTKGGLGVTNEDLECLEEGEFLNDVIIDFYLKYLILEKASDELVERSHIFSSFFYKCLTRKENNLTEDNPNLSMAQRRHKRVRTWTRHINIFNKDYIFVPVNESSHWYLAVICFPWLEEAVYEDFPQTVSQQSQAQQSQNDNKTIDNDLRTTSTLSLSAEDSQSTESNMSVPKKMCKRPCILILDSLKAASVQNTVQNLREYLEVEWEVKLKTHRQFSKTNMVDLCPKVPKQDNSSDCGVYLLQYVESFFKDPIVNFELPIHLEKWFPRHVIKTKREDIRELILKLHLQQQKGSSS
SENP8 block-1 = SENP8 protease inhibition | purified SENP8, Z-RLRGG-aminoluciferin cleavage, luminescence | inhibition, % at 10 µM | 1.2% of 330,000 active; in the data active = inhibition above about 50%
SENP8 block-2 = blocks human SENP8 cleavage of Nedd8 substrate; recombinant SENP8, Nedd8 substrate fluorescence; inhibition, % at 20 µM; 0.64% of 360,000 active; AID 602440; in the data active = inhibition mostly above about 40%, no sharp cut-off; inactive = mostly below about 27%
HSP90 refold inh = HSP90 refolding inhibition in rabbit reticulocyte lysate | luciferase refolding luminescence, 3 h | inhibition, % at 5.6 µM | 0.91% of 290,000 active;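 active = inhibition above the screen-wide mean plus 3 SD, computed separately per campaign, cut at about 16% in these data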;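 also: 0% = DMSO wells and 100% = 60 µM geldanamycin wells; inhibitors lower the luminescence because luciferase stays unfolded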
Platelet DG rel = platelet dense granule release activity; human platelet-rich plasma, SFLLRN dense granule ATP release, luminescence; inhibition, %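 (compounds screened at 7.5 µM in platelet-rich plasma)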; 0.22% of 300,000 active; AID 1663;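 active = mean replicate score, as percent of positive control, at or above 50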
SENP8 confirm = confirmation of human SENP8 protease inhibitors | Recombinant SENP8, Z-RLRGG-aminoluciferin luminescence, 60 min | inhibition, % at 12.5 µM | 40% of 6,200 active | shares compounds with SENP7 inh;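 active = mean inhibition across replicates above about 50%, limit read from the data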
SENP6 conf = human SENP6 inhibition, confirmed | recombinant SENP6, Z-RLRGG-aminoluciferin luminescence | 58% of 6,200 active | inhibition, % at 12.5 µM | shares compounds with SENP7 inh
SENP7 confirm = confirmation of human SENP7 protease inhibitors; shares compounds with SENP7 inh; recombinant SENP7, Z-RLRGG-aminoluciferin luminescence, 40 min; inhibition, % at 12.5 µM; 69% of 6,200 active; AID 488917
Casp3 select = selectivity test for SENP inhibitors: human caspase-3 inhibition; shares compounds with SENP7 inh; purified caspase-3, Z-DEVD-aminoluciferin luminescence, 60 min; inhibition, % at 12.5 µM; 60% of 6,200 active; AID 488918;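 active = mean inhibition above about 50%, limit read from the data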;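 also: plate controls were enzyme with DMSO for no effect and wells without caspase-3 for full effect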
Target sequence (P42574 28-227 limits assumed): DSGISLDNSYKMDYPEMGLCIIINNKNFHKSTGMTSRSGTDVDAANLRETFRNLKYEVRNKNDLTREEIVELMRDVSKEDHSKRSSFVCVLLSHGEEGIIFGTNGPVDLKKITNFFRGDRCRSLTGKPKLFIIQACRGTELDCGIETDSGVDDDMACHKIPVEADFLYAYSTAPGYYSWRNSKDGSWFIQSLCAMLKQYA
SENP luc ctr = counter-screen for SENP inhibitors: luminescence interference; AID 488919; shares compounds with SENP7 inh; 39% of 6,200 active; inhibition, % at 12.5 µM; Pre-incubated SENP8/Z-RLRGG-aminoluciferin, luciferase luminescence interference;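 active = mean inhibition above about 50% when retested at one dose, limit read from the data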;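 also: plate controls were DMSO wells with completed reaction for no effect and substrate without enzyme for full effect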
* = called active by the depositor; ? = inconclusive; . = not tested or not shown.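 The calls were made as follows, unless noted: active = mean inhibition above about 50% in the one-dose retest (limit read from the data); inactive = the rest.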

SMILES	SENP6 inh	SENP7 inh	SENP8 block-1	SENP8 block-2	HSP90 refold inh	Platelet DG rel	SENP8 confirm	SENP6 conf	SENP7 confirm	Casp3 select	SENP luc ctr
O=C(O)c1ccc(-c2noc(-c3ccc(F)cc3)n2)cc1	98*	95*	94*	14	.	45	98*	98*	102*	98*	96*
Cc1nc2ccc(NC(=O)c3cccnc3)cc2s1	-11	4	2	-20	-7	1	.	.	.	.	.
CCN(CC)c1ccc(C(=O)Nc2cccc(F)c2)cc1	84*	59*	59*	-155	1	5	71*	74*	93*	64*	68*
Cc1nn(-c2ccc(F)cc2)c2sc(C(=O)O)cc12	-10	98*	0	8	-1	-3	4	2	6	-3	-13
O=C1/C(=C\c2ccc(-c3ccccc3[N+](=O)[O-])o2)C(c2ccccc2)=NN1c1ccccc1	58*	11	4	36	0	7	-18	-7	-7	-10	-6
c1ccc2sc(NN=C3CCCCCC3)nc2c1	91*	83*	81*	-16	12	12	89*	94*	101*	87*	54*
CCCn1nnnc1NCc1ccccc1C	16	2	6	6	0	11	.	.	.	.	.
O=C(NCc1ccc2c(c1)OCO2)c1cnc2ccccn2c1=O	12	6	-3	-48	-2	-13	.	.	.	.	.
CCN(CC)C(=O)[C@H]1CC(CC(=O)NCc2ccc(OC)c(OC)c2)C(=O)N2CCc3c([nH]c4ccc(OC)cc34)[C@]12C (stereo not given in full)	.	4	.	8	.	.	.	.	.	.	.
COc1ccc(-c2cc(-c3ccccc3)n[nH]2)c(O)c1	68*	65*	66*	-3	1	8	74*	72*	90*	28	72*
O/N=C/c1ccc2cccc(O)c2n1	0	4	-4	14	4	13	.	.	.	.	.
CCN(CC)S(=O)(=O)c1ccc(NC(=O)c2ccccn2)cc1	64*	59*	39	12	1	-4	49	48	81*	68*	57*
O=C(O)COc1ccccc1/C=N/NC(=O)CSc1nnc(SCc2ccc(Cl)cc2)s1	66*	9	45	26	-3	2	36	49	67*	19	3
O=C1C=C(Nc2ccccc2C(=O)O)c2ccccc2C1=O	86*	44	86*	33	2	-6	-8	93*	82*	46	37
CC(=O)Nc1cccc(NC(=O)C(=O)Nc2ccc3c(c2)N(C(=O)C2CC2)CCC3)c1	59*	50*	28	-21	.	8	-4	30	75*	65*	24
Cn1c(=O)c2c([nH]c(OCc3ccc(Cl)cc3Cl)[n+]2Cc2ccc(F)cc2)n(C)c1=O	-10	-3	2	15	-2	?	.	.	.	.	.
OCCN(Cc1ccccc1)C(=S)Nc1ccc(Cl)cc1Cl	4	4	-3	11	0	4	.	.	.	.	.
NC(=O)c1ccccc1NC(=O)/C=C/c1cccc(Cl)c1	31	15	3	18	-3	3	.	.	.	.	.
Cc1cc(C)n(CC(O)Cn2c3ccccc3c3ccccc32)n1 (stereo not given)	-18	7	2	-9	-3	-5	.	.	.	.	.
Cc1ccc(-c2cc(C(=O)Nc3cccnc3)[nH]n2)c(O)c1C	98*	95*	93*	24	-1	17	96*	97*	101*	90*	96*
COc1cc2nc(Nc3ccc(C)c(C)c3)nc(N)c2cc1OC	27	19	3	-292	-2	5	.	.	.	.	.
CCOC(=O)CNC(=O)N1CCCC(Cc2ccccc2)(C(=O)OCC)C1 (stereo not given)	.	.	.	28	6	-5	.	.	.	.	.
O=C(N/N=C/c1ccccn1)c1ccco1	-13	-5	-4	28	-4	8	.	.	.	.	.
O=C(Nc1ccc2c(c1)OCCO2)c1ccc2ccccc2n1	18	65*	54*	-4	1	.	-4	66*	90*	56*	33
Cc1cc(C(=O)N/N=C/c2c(C)nn(-c3ccccc3)c2C)c(C)o1	50*	36	35	25	0	24	34	25	60*	55*	23
SMILES	SENP6 inh	SENP7 inh	SENP8 block-1	SENP8 block-2	HSP90 refold inh	Platelet DG rel	SENP8 confirm	SENP6 conf	SENP7 confirm	Casp3 select	SENP luc ctr
O=C1C(c2ccncc2)=C(O)c2ccccc21	85*	72*	73*	27	16*	25	84*	83*	96*	91*	67*
O=C(c1cc2ccccc2o1)N1CCN(c2ccccn2)CC1	-1	0	4	-6	-6	-1	.	.	.	.	.
COc1cccc(C(=O)Nc2cc(Cl)c(O)c(Cl)c2)c1	71*	59*	55*	8	-1	15	64*	64*	89*	85*	68*
Cc1ccc(NC(=O)c2ccc3c(c2)OCCO3)nc1	56*	54*	26	4	.	4	48	46	81*	81*	60*
CCOC(=O)Cc1csc(NC(=O)c2cc3c(s2)CCCC3)n1	42	43	23	-59	9	6	.	.	.	.	.
CCOc1ccc2nc(N3CCC(C(=O)N4CCN(C5CCCCC5)CC4)CC3)sc2c1	-14	-9	-3	17	0	-2	.	.	.	.	.
N#C/C(=C\c1ccc([N+](=O)[O-])cc1)c1ccccn1	8	5	-5	12	3	0	.	.	.	.	.
O=C(N/N=C/c1ccccc1Cl)c1ccc(F)cc1	69*	37	9	8	-2	9	2	16	8	48	44
CCOC(=O)C1CCCN(C(=O)c2ccc3ncsc3c2)C1 (stereo not given)	-4	3	-3	-6	.	.	.	.	.	.	.
CC[n+]1ccc(/C=C2\Sc3ccccc3N2CCCS(=O)(=O)[O-])c2ccccc21	-22	-3	2	7	1	-2	.	.	.	.	.
COC(=O)CCCCCN1C(=O)/C(=C\c2ccncc2)SC1=S	-7	-9	-7	35	3	-27	.	.	.	.	.
COc1ccccc1C=NNC(=O)NN=Cc1ccccc1OC	.	.	.	11	.	.	.	.	.	.	.
Cc1ccccc1NC(=O)Cc1nc(COC(=O)CSc2ccc(F)cc2)cs1	.	.	.	11	.	.	.	.	.	.	.

Source: PubChem BioAssay
